Reference: PubChem BioAssay AID1508600 (Functional Genomics Laboratory (NCATS/FGL), 2020)
The whole screen tested about 53,000 sequences, of which about 3,700 (7%) were called active.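 The calls were made as follows: active = gene knockdowns whose robust z-score for IL-1 alpha signal is at least 2 or at most -2, so actives lie on both sides; inactive = the rest.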 Shown is part of a subset that was picked to be rich in actives.

Assay: Components of the Cytosolic LPS Sensing Pathway: Gene Identification via Genome-wide siRNA Screen;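 also: robust z of the log signal after scaling to non-targeting control siRNA wells of the plate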
Conditions: RAW264.7 macrophages, IL-1a HTRF, actives lie on both sides, screened at 100 nM (by protocol), cells primed 5 h with Pam3CSK4 first
Procedure, shortened: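 Supernatant IL-1a by HTRF from RAW264.7 cells primed with Pam3CSK4 (5 hours) and transfected with LipidA (24 hour) after 48h siRNA knockdown at 100 nM; cell viability checked with CellTiter-Glo.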

With GGUUUGUGGAUGACAACGGTT against Mtf1 as the sequence, how does the z-score read?
Its z-score is 0.216 (inactive).

With GGAAGCUGUCUUCAAGUCCTT against Phf7 as the sequence, how does the z-score read?
The z-score was -1.3 (inactive).

For CGAUGCUGUUCUUCAAUGUTT against Krt222, which z-score is on record?
Its z-score is 1.23 (inactive).

With UAUUCUAUCCGAACACCUUTT against Gm4884 as the sequence, how does the z-score read?
Its z-score is 2.19 (active).

For GCCGUAGAUUUCCUUGAGUTT against Isca1, which z-score is on record?
The z-score was -0.0435 (inactive).

Which z-score does the source give for GGGAUCAGAACAAGUAUAATT against Klc1 here?
Its z-score is 0.257 (inactive).

With GGAUACUGGCAUGAAAUUGTT against Slc22a2 as the sequence, how does the z-score read?
Its z-score is -0.888 (inactive).

For GGUGAUCAAGGACAUUUAATT against Psma5, which z-score is on record?
Its z-score is 0.0545 (inactive).

Which z-score does the source give for GGAUAAUUGAUCAUAGAGGTT against Ufm1 here?
Its z-score is -0.495 (inactive).

With GGUAAUGAGGACAUGGAUCTT against Lyrm4 as the sequence, how does the z-score read?
Its z-score is 0.467 (inactive).

For GGUCUUCUUCUUCAAAGCUTT against Mrpl46, which z-score is on record?
The z-score was -1.27 (inactive).

For GGCUAUGUAGAUCUUGUCATT against Cyb5r1, which z-score is on record?
Its z-score is -1.09 (inactive).

With GGAGCAGAAGUCAAUCAGGTT against Myo1b as the sequence, how does the z-score read?
The z-score was 0.419 (inactive).

With GGCAGAUCUGAUCAACGGATT against Mtln as the sequence, how does the z-score read?
The z-score was -2.14 (active).

With GUUACAAAACAUCGGUGGGTT against Vsig2 as the sequence, how does the z-score read?
Its z-score is 1.06 (inactive).

With CGUGGUGAACGAGAUUGAUTT against Kcnab1 as the sequence, how does the z-score read?
Its z-score is 1.21 (inactive).

Which z-score does the source give for GGUAAACCUGCCAAUUUUGTT against Ovch2 here?
The z-score was 1.54 (inactive).

For CGAGUCAAUCAACUUGUCUTT against Olfr54, which z-score is on record?
The z-score was -0.882 (inactive).

For CCAUGGUCUAGCACAGUGGTT against Cpn2, which z-score is on record?
The z-score was -0.079 (inactive).

For GCCACGACCAUUCAGACUCTT against Lrrc42, which z-score is on record?
Its z-score is 1.27 (inactive).

For GGUUGGCACAACUGUGUACTT against Cr2, which z-score is on record?
Its z-score is -0.0754 (inactive).

For GCUUGGUGUAAUCAUGCGCTT against Prl7d1, which z-score is on record?
The z-score was 0.314 (inactive).

For “GCAAAGGACCUAAUUUAUUTT against Ehd4”, which z-score is on record?
The z-score was 1.13 (inactive).

With CCUUAGGAUCGUCUUAUUATT against Zic2 as the sequence, how does the z-score read?
Its z-score is 0.619 (inactive).

Which z-score does the source give for GCUUUUCAUAUCUCUUGCATT against Olfr1385 here?
The z-score was 0.408 (inactive).

Which z-score does the source give for GGUCAAUUAUGAAGCACCUTT against Pabpc4 here?
Its z-score is 0.158 (inactive).

With GGGAUCAAUUUUGAAGAAUTT against Jmjd4 as the sequence, how does the z-score read?
The z-score was -0.398 (inactive).

For CCAAUCGUAAUGACAAUUCTT against Myo1d, which z-score is on record?
The z-score was -0.857 (inactive).

With GGCCAAAGUCCACACAAGUTT against Naaa as the sequence, how does the z-score read?
Its z-score is 2.12 (active).

For GGACUGUCAUCUUCCUCAGTT against Ston2, which z-score is on record?
Its z-score is -2.97 (active).

With GGCUUCCUCCACUCUUUCCTT against Rhbg as the sequence, how does the z-score read?
The z-score was -1.81 (inactive).

Which z-score does the source give for CGUAUUAACGACAUAAGAGTT against Nckap1 here?
The z-score was -0.169 (inactive).

Which z-score does the source give for CGAUUUGCCCAAUAAAGAATT against Scn9a here?
Its z-score is 0.223 (inactive).

For GGAGGGACACAGAGAUUACTT against Auh, which z-score is on record?
Its z-score is 5.05 (active).

With GCUGAUAAACCACUUGUGATT against Olfr1287 as the sequence, how does the z-score read?
Its z-score is -0.804 (inactive).

For GGAAAACUACCUCUUUUGATT against Cbll1, which z-score is on record?
Its z-score is 1.4 (inactive).

With GCUAAACUCGCUCAAUCUGTT against Cd14 as the sequence, how does the z-score read?
The z-score was 0.537 (inactive).

Which z-score does the source give for GCGAGAUUGGUGCAAAACUTT against Grem1 here?
The z-score was -1.43 (inactive).

For GGAAAGCACAUCCUCUUUGTT against Gpx6, which z-score is on record?
The z-score was 1.02 (inactive).

With GGAUUUAUCCUGGUGACUUTT against Cox20 as the sequence, how does the z-score read?
Its z-score is 2.49 (active).

With GGCUCUUACUUCAUCACUATT against Casp4 as the sequence, how does the z-score read?
Its z-score is -1.9 (inactive).

With GGAUCCAGAUACUCCCAAGTT against Camp as the sequence, how does the z-score read?
Its z-score is -1.08 (inactive).

For GCUAACUUGCUCAUGCAAATT against Txlnb, which z-score is on record?
The z-score was -0.00758 (inactive).

With CCGAUCAUUAUGAGCAUACTT against Nxf7 as the sequence, how does the z-score read?
The z-score was -1.76 (inactive).

With CCAGAAUGUAAAACAACCGTT against Zfp365 as the sequence, how does the z-score read?
The z-score was 0.588 (inactive).

With GGGAGAUCUCUCACAGAUCTT against Gja10 as the sequence, how does the z-score read?
Its z-score is 1.41 (inactive).

Which z-score does the source give for CCUGGCUAUUGGUGAGUGATT against Slc30a3 here?
The z-score was 1.9 (inactive).

Which z-score does the source give for UGAAUCACCACCCGGAAUGTT against Pcbd2 here?
The z-score was 0.41 (inactive).

With GCACCCUACCUGCUAAUGUTT against Slitrk1 as the sequence, how does the z-score read?
The z-score was 3.59 (active).

For “GGGACAAUUAGAAAGACAUTT against Mtif2”, which z-score is on record?
Its z-score is 0.982 (inactive).

With CCAUAGCAGGGAAGAUUUUTT against Kcnd2 as the sequence, how does the z-score read?
The z-score was 3.78 (active).

Which z-score does the source give for GGUGAGAAUGUGCUUCAAUTT against Egr2 here?
Its z-score is -0.0732 (inactive).

Which z-score does the source give for GGAUGUCUUUUUAAGGUUUTT against Eid1 here?
Its z-score is 0.987 (inactive).

Which z-score does the source give for GCCUGUGCAAAAAGUAGGGTT against Grasp here?
The z-score was -0.0182 (inactive).

Which z-score does the source give for GGCUCAGUGAAGGCAAGUUTT against Hspb2 here?
The z-score was 2.56 (active).

With CGGACUCAGUCAUCAUUGCTT against Atf7 as the sequence, how does the z-score read?
The z-score was -1.46 (inactive).

Which z-score does the source give for GGUUGUGAGCUAACAAUGGTT against B430209F14Rik here?
Its z-score is 1.25 (inactive).

Which z-score does the source give for GGUUGACUCUACAAAAUACTT against Muc5b here?
The z-score was -0.656 (inactive).

Which z-score does the source give for GGUUCUGCACAUCUGAACATT against Cst3 here?
Its z-score is -0.109 (inactive).

For GGUAAUGAUCCAUUCACCATT against Ly75, which z-score is on record?
Its z-score is -1.47 (inactive).

Which z-score does the source give for GGUACAUGUAUUGUUUCACTT against Cyp2c38 here?
The z-score was 2.76 (active).

With “GGAGAUAUGGCCAUCACUCTT against Toe1” as the sequence, how does the z-score read?
The z-score was 1.11 (inactive).

For GGAUGUGGAGCAAGUGAAGTT against Stx1b, which z-score is on record?
The z-score was -2.05 (active).

With GGAGUACGUGAUUGCUCUGTT against Rcvrn as the sequence, how does the z-score read?
The z-score was -2.45 (active).

Which z-score does the source give for GGUAUCUUGAGAAGCCAAUTT against Stat3 here?
Its z-score is -0.536 (inactive).

For GGAGAGGAAUCAAGUGGUGTT against Lig1, which z-score is on record?
Its z-score is -1.04 (inactive).

For CGCAUACUGUGGAAUAGUUTT against Spag4, which z-score is on record?
Its z-score is -1.26 (inactive).

For CGAGCUUGCUAUCGGGAAGTT against Defb7, which z-score is on record?
The z-score was -0.902 (inactive).

With GGCUAUCUGAUUUUUGUUGTT against Nlrp3 as the sequence, how does the z-score read?
The z-score was -0.0259 (inactive).
